In all, about 39,000 compounds went through this assay and about 1,500 (3.8%) were called active. This excerpt belongs to a sample that is enriched for actives.
What follows are molecules tested on HSkMC (human skeletal muscle cells) (assay: cytotoxicity call (relative viability < 0.9)). Conditions: 10 µM.
In the case of `C[C@@H]1CN([C@H](C)CO)C(=O)Cc2cc(NC(=O)c3ccncc3)ccc2O[C@@H]1CN(C)Cc1ccc(-c2ccccc2)cc1`, the cytotoxicity call is reported as “active”.
With `C[C@@H]1CCCCO[C@H](CN(C)S(=O)(=O)c2cccs2)[C@H](C)CN([C@@H](C)CO)C(=O)c2cc(NC(=O)Nc3ccccc3)ccc2O1` the cytotoxicity call was “inactive”.
`CC(C)[Si](C#CCCCC#N)(O[C@H](c1ccccc1)c1cn(Cc2cccc(Cl)c2)nn1)C(C)C` was tested, and the cytotoxicity call was “inactive”.
In the case of `COc1ccccc1C#Cc1ccc2c(c1)O[C@@H](CN(C)Cc1ccncc1)[C@H](C)CN([C@H](C)CO)S2(=O)=O`, the cytotoxicity call is reported as “active”.
In the case of `COCC(=O)N1C[C@@H](C)[C@H](OC)CN(C)C(=O)c2ccc(NC(=O)Nc3cccc(F)c3)cc2OC[C@@H]1C`, the cytotoxicity call is reported as “inactive”.
For `COc1ccc(-c2ccccn2)cc1`, the cytotoxicity call was “inactive”.
With `C[C@@H]1CN([C@@H](C)CO)C(=O)Cc2cc(NC(=O)Nc3ccc(C(F)(F)F)cc3)ccc2O[C@@H]1CN(C)Cc1ccccc1` the cytotoxicity call was “active”.
For `CC(C)N1CC[C@@H](CN(C)Cc2ccc(Cl)cc2)Oc2c(NC(=O)c3ccncc3)cccc2C1=O`, the cytotoxicity call was “inactive”.
With `COCC#Cc1ccc2c(c1)O[C@@H](CN(C)C(=O)COC)[C@H](C)CN([C@@H](C)CO)S2(=O)=O` the cytotoxicity call was “inactive”.
`C[C@@H]1CN([C@@H](C)CO)C(=O)c2cccc(NC(=O)Nc3ccc(C(F)(F)F)cc3)c2O[C@H]1CN(C)Cc1ccc(Cl)c(Cl)c1` was tested, and the cytotoxicity call was “active”.
With `C[C@@H]1CN([C@H](C)CO)C(=O)Cc2cc(NC(=O)Nc3ccccc3)ccc2O[C@H]1CN(C)S(C)(=O)=O` the cytotoxicity call was “inactive”.
For `C[C@@H]1CN([C@H](C)CO)C(=O)c2cccc(NC(=O)Nc3ccc(C(F)(F)F)cc3)c2O[C@H]1CN(C)CC1CCCCC1`, the cytotoxicity call was “active”.
In the case of `C[C@@H]1CN([C@H](C)CO)C(=O)c2cc(NC(=O)Nc3ccc(C(F)(F)F)cc3)ccc2O[C@H]1CN(C)C(=O)NC1CCCCC1`, the cytotoxicity call is reported as “inactive”.
`C[C@H](CO)N1C[C@H](C)[C@H](CN(C)Cc2ccc(Oc3ccccc3)cc2)Oc2ccc(NC(=O)Nc3ccc(F)cc3)cc2CC1=O` was tested, and the cytotoxicity call was “inactive”.
In the case of `CCc1nc2ccc(C(=O)Nc3cc(-c4ccccc4)ccc3OC)cn2c1N(CCN(C)C)CC1CC1`, the cytotoxicity call is reported as “inactive”.
With `COc1ccc(S(=O)(=O)N(C)C[C@@H]2Oc3ccc(NS(=O)(=O)c4c(C)noc4C)cc3C(=O)N([C@H](C)CO)C[C@@H]2C)cc1` the cytotoxicity call was “inactive”.
With `Nc1ccccc1C(=O)C[C@H](N)C(=O)O` the cytotoxicity call was “inactive”.
In the case of `Cc1oc(C(C)(C)C)cc1C(=O)Nc1ccc(C(C)C)cc1`, the cytotoxicity call is reported as “inactive”.
In the case of `Cc1ccc(S(=O)(=O)N(C)C[C@H]2Oc3ccc(N(C)C)cc3CC(=O)N([C@H](C)CO)C[C@@H]2C)cc1`, the cytotoxicity call is reported as “inactive”.
`C[C@H](CO)N1C[C@H](C)[C@H](CN(C)Cc2ccc(Cl)c(Cl)c2)Oc2ccc(NS(=O)(=O)c3ccc(F)cc3)cc2CC1=O` was tested, and the cytotoxicity call was “inactive”.
In the case of `NC(=O)c1nc2c(s1)CCNCC2`, the cytotoxicity call is reported as “inactive”.
In the case of `C[C@@H]1CN([C@@H](C)CO)C(=O)Cc2cc(NS(=O)(=O)c3ccc(Cl)cc3)ccc2O[C@H]1CN(C)Cc1ccc(Cl)c(Cl)c1`, the cytotoxicity call is reported as “active”.
With `COc1ccccc1S(=O)(=O)N[C@@H]1CC[C@H](CCNC(=O)C2CC2)O[C@H]1CO` the cytotoxicity call was “inactive”.
`C[C@@H]1CN([C@@H](C)CO)C(=O)c2cc(NC(=O)Nc3ccc4c(c3)OCO4)ccc2O[C@@H](C)CCCCO[C@H]1CN(C)Cc1ccc(Cl)c(Cl)c1` was tested, and the cytotoxicity call was “inactive”.
With `Cc1ccc(S(=O)(=O)Nc2ccc3c(c2)C(=O)N([C@H](C)CO)C[C@@H](C)[C@@H](CN(C)Cc2ccc(-c4ccccc4)cc2)O3)cc1` the cytotoxicity call was “active”.
With `C[C@H](CO)N1C[C@H](C)[C@H](CN(C)C(=O)CN2CCOCC2)Oc2ncc(C#C[C@@H](C)O)cc2C1=O` the cytotoxicity call was “inactive”.
In the case of `COc1cccc2c1C(=O)c1c(O)c3c(c(O)c1C2=O)C[C@@](O)(C(C)=O)C[C@@H]3O[C@H]1C[C@H](N)[C@H](O)[C@H](C)O1`, the cytotoxicity call is reported as “active”.
With `O=C(CN1CCOCC1)NCC[C@@H]1CC[C@H](NC(=O)c2ccc3c(c2)OCO3)[C@@H](CO)O1` the cytotoxicity call was “inactive”.
With `COc1ccccc1C#Cc1ccc2c(c1)O[C@@H](CN(C)Cc1ccncc1)[C@@H](C)CN([C@H](C)CO)S2(=O)=O` the cytotoxicity call was “inactive”.
For `C[C@H]1CN([C@@H](C)CO)C(=O)Cc2cc(NC(=O)Nc3ccc4c(c3)OCO4)ccc2O[C@@H]1CN(C)Cc1ccc(-c2ccccc2)cc1`, the cytotoxicity call was “inactive”.
`C[C@H]1CCCCO[C@H](CN(C)CC2CC2)[C@@H](C)CN([C@@H](C)CO)C(=O)c2cc(NC(=O)c3ccccc3)ccc2O1` was tested, and the cytotoxicity call was “inactive”.
`C[C@@H]1CCCCO[C@@H](CN(C)C(=O)C2CCCCC2)[C@H](C)CN([C@@H](C)CO)C(=O)c2cc(NC(=O)Nc3ccccc3)ccc2O1` was tested, and the cytotoxicity call was “inactive”.
`C[C@@H]1CN([C@@H](C)CO)C(=O)c2cccc(NC(=O)Nc3ccc4c(c3)OCO4)c2O[C@H]1CN(C)Cc1ccc(C(F)(F)F)cc1` was tested, and the cytotoxicity call was “active”.
With `COc1ccc(S(=O)(=O)N(C)C[C@H]2Oc3ccc(NC(=O)Cn4cnnn4)cc3CC(=O)N([C@@H](C)CO)C[C@@H]2C)cc1` the cytotoxicity call was “inactive”.
For `Clc1ccc(/C=N/Cc2ccc(-c3cccs3)s2)cc1`, the cytotoxicity call was “inactive”.

Source: the antibiotic and cytotoxicity screens of Wong et al. (2023)
